Source: PubChem (National Center for Advancing Translational Sciences (NCATS))
Shiga toxin inh – blocks Shiga toxin action in Vero cells. AID 2315. inhibition, % at 38.7 µM. actives 9.2% (n = 290,000). Vero cells, Shiga toxin protein synthesis inhibition reporter; in the data active = inhibition mostly above about 28%, no sharp cut-off; inactive = mostly below about 43%; also: 0% is about no effect
NS1 inh – influenza NS1 inhibition. Potency, µM (doses to about 46.1 µM), for the others: top-dose activity, positive = more growth. actives 0.4% (n = 270,000). AID 2326; also: potency is read from the fitted curve at half-maximal effect; actives are rising curves; nearly all actives have a fitted effect of over 50% in size
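Compounds were scored for reversing the slow growth caused by influenza A NS1 in S. cerevisiae, measured by optical density at 600 nm. Assay medium contained 2% galactose at pH 6.0; NS1-free yeast of the same strain were the positive control.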
Cycloheximide cs – counter-screen hit for Shiga toxin inhibitors, cycloheximide | cell reporter, cycloheximide protein synthesis inhibition counterscreen | max response, % | actives 12% (n = 300,000) | AID 2314; in the data active = max response mostly above about 13%, no sharp cut-off; inactive = mostly below about 14%; also: read at 38.3 µM for the half of the compounds with a filed dose; 0% is about no effect
Pf growth 96h – P. falciparum growth inhibition at 96 hour, primary screen for plastid delayed-death inhibitors; Potency, µM (top dose mostly 28.7 µM), for inactives: top-dose activity change, negative = inhibition, actives largely listed as inhibitors; actives 6.9% (n = 320,000); P. falciparum luciferase reporter growth, 96 h; AID 504834; active = well fitted inhibition curve with a large enough effect; inconclusive = small, poorly fitted or top-dose-only effect, or another doubt; inactive = no such curve, though single readings can be large or run the other way; also: potency is read from the fitted curve at half-maximal effect; % is scaled to controls: 0 for no effect and ±100 for the full control effect
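Infected RBCs, 2% Hct / 0.05% parasitemia final; luciferase-reporter P. falciparum; cpd 96 h, 37 C, 5% CO2; luciferase detection reagent; luminescence.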
SARS PLpro yeast – blocks SARS-CoV papain-like protease in a yeast assay. Potency, µM (titrated, usually from 32.9 µM), for the others: at the highest dose activity, positive = growth rescue, hits mostly activators. actives 0.19% (n = 330,000). S. cerevisiae expressing SARS-CoV PLpro, growth rescue; also: potency is read from the fitted curve at half-maximal effect; 0% is about no effect; nearly all actives have a fitted effect of over 55% in size
Pf growth 48h – P. falciparum growth inhibition at 48 hours (one generation). actives 5.9% (n = 310,000). P. falciparum luciferase growth in erythrocytes, 48 h. AID 504832. Potency, µM (series often up to 28.7 µM), for the others: at the top dose activity change, negative = inhibition, actives largely listed as inhibitors; active = well fitted inhibition curve with a large enough effect; inconclusive = small, poorly fitted or top-dose-only effect, or another doubt; inactive = no such curve, though single readings can be large or run the other way; also: potency is read from the fitted curve at half-maximal effect; % is scaled to controls: 0 for no effect and ±100 for the full control effect
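Cell-based growth assay: transgenic P. falciparum expressing firefly luciferase, cultured in red cells within RPMI 1640 containing 0.5% w/v Albumax, 24 mM bicarbonate and gentamycin. A drop in luciferase activity indicates inhibition.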
* hit, by the source's call; u = inconclusive; x = no result given. Sampled rows, rich in hits. Any-hit rate of the full collection: about 21%. Unless noted, calls follow the shape of the full dose curve.

SMILES	Shiga toxin inh	NS1 inh	Cycloheximide cs	Pf growth 96h	SARS PLpro yeast	Pf growth 48h
NS(=O)(=O)c1ccc(-c2ccc([As](=O)(O)O)cc2)cc1	x	-3%	x	x	x	x
CCn1c(/C=C/c2ccccc2[N+](=O)[O-])nc2ccccc2c1=O	27	x	11	u	-2%	-21%
CCOC(=O)C(NC(=O)N(C)C)(Nc1sc(C)c(CC)c1C#N)C(F)(F)F (stereo not drawn)	5	0%	-2	-7%	u	-1%
Cc1cccc(CNc2ccc(S(=O)(=O)N3CCCCC3)cc2)c1	x	x	x	u	-1%	u
COC(=O)CN(C(=S)Nc1ccc(F)cc1)C1CC(=O)N(c2ccc(OC)cc2)C1=O (stereo not drawn)	-3	15%	1	9%	1%	-9%
COc1ccc(OCC(=O)c2c[nH]c3ccccc23)cc1	54*	x	45*	42%	-1%	0%
O=c1[nH]ncc(N/N=C/c2ccccc2)c1Cl	20	-39%	5	x	u	37%
Cc1cc(C)nc(SCC(=O)N/N=C/c2ccc3c(c2)OCO3)n1	60*	5%	39*	-5%	-4%	27%
CCOc1ccc(NC(=O)CSC2=NN3CCCC(=O)N=C3S2)cc1	-5	22%	5	-2%	8%	u
CN(C)CC(=O)N1c2ccccc2CCc2ccc(NC(=O)c3ccc(N)cc3)cc21	4	15%	4	65%	-4%	5.9µM*
CCc1ccccc1NC(=S)N(Cc1ccc(C(=O)O)cc1)Cc1ccc(OC)c(OC)c1	19	x	7	u	3%	u
CCOc1ccc(OCC)c(S(=O)(=O)n2cnc(C)c2)c1	x	-4%	-1	35%	2%	u
Cc1ccc2oc(C(=O)Nc3nnc(C)s3)c(C)c2c1	50	-15%	17*	187%	1%	x
Cc1cccc2c1-c1sc(C(=O)Nc3cccnc3)cc1CO2	42*	-11%	19*	-5%	1%	u
COC(=O)c1ccc(NC(=S)Nc2ccc(O)cc2)cc1	14	-4%	5	u	0%	6%
Cc1[nH]c2ccccc2c1C(=O)C(=O)NCc1ccco1	-7	1%	2	12µM*	-4%	3%
NS(=O)(=O)c1ccc(NC(=O)c2ccccc2Cl)cc1	-7	3%	1	x	7%	1%
Cc1ccccc1OCCC(=O)Nc1cc(S(=O)(=O)N2CCOCC2)ccc1OC(C)C	-10	-6%	0	13µM*	1%	15µM*
C#CCOCCOCCOCCNc1nc(N2CCN(C(=O)[C@H](CCCCN)n3cc(CN)nn3)CC2)nc(N2CCN(C(=O)[C@H](CCC(=O)O)n3cc(CN)nn3)CC2)n1	x	x	x	x	1%	x
O=c1[nH]cc(S(=O)(=O)N2CCOCC2)c(=O)[nH]1	x	x	x	8%	1%	50%
N#C/C(=C\c1cn[nH]c1-c1ccccc1)C(=O)NC1CCCCCC1	-1	12%	1	u	3%	u
COC(=O)Cc1ccc(NC(=S)Nc2cccc(C)n2)cc1	40	-1%	16*	u	0%	8%
COc1ccccc1NS(=O)(=O)c1cc([N+](=O)[O-])ccc1N/N=C/c1sc(N2CCOCC2)nc1-c1ccccc1	14	7%	-2	u	21%	3.3µM*
Cc1ccc(-c2noc(CN3CCCCC3)n2)cc1	91*	4%	49*	166%	0%	x
COc1ccc(OCc2cccc(C(=O)Nn3cc([N+](=O)[O-])cn3)c2)cc1	2	6%	5	68%	-108%	131%
SMILES	Shiga toxin inh	NS1 inh	Cycloheximide cs	Pf growth 96h	SARS PLpro yeast	Pf growth 48h
C/C(=N\NC(=O)c1ccc(-c2ccccc2)cc1)c1cccc(N)c1	21	5%	10	1%	-3%	1%
O=C(NC1CCCC1)C(c1ccc(Cl)cc1)N1CCc2ccccc21 (stereo not drawn)	4	-2%	-6	5.9µM*	4%	x
CCOC(=O)c1[nH]c(C)c(C(=O)OCC)c1C	138*	-87%	65*	45%	-7%	x
COc1cc2c(cc1NC(=O)Cc1ccc(C)cc1)oc1ccccc12	93*	12%	73*	-29%	-2%	70%
COC(=O)C1Cc2c([nH]c3ccccc23)CN1C(C)=O (stereo not drawn)	-3	-5%	-3	-17%	-1%	-6%
CCOC(=O)Cc1csc(NC(=O)c2cccnc2)n1	-2	-3%	-1	-16%	4%	22%
O=C(Nc1ccc(Oc2cccnc2)cc1)c1ccccc1F	64	-12%	26*	88%	-6%	-13%
CCOC(=O)Nc1ccc2c(c1)nc(CN1CCCCC1)n2C	31	-2%	23*	5%	0%	1%
Cc1nn(-c2ccccc2)c(N2CCCC2)c1/C=N/Nc1ccc(S(=O)(=O)Nc2ccccc2)cc1[N+](=O)[O-]	7	18%	-3	u	1%	3.3µM*
CC(C)c1nc(CN(C)C(=O)N[C@H](C(=O)N[C@@H](Cc2ccccc2)C[C@H](O)[C@H](Cc2ccccc2)NC(=O)OCc2cncs2)C(C)C)cs1	-5	x	-1	x	6%	x
Cc1ccccc1C(=O)NNC(=O)/C=C/c1ccccc1	5	x	10	-6%	-1%	30%
CSc1ccccc1NC(=O)CO/N=C(\C)c1cc2ccccc2o1	31	-19%	18*	-25%	-2%	56%
O=S(=O)(/C=C/c1ccccc1)N1CCN(c2nc(-c3cccnc3)nc3ccccc23)CC1	-12	10%	-8	u	-1%	u
Cc1occc1C(=O)Nc1cccc(C(=O)O)c1	34	4%	20*	x	-3%	134%
CCCCNC(=O)OCCNC(=O)NC	-4	5%	-3	-3%	7%	4%
O=C(NCc1ccccc1)c1cccc(COc2ccc(Cl)cc2)c1	200*	-57%	130*	375%	-9%	138%
CCCn1nc(C(=O)NC2CCCc3ccccc32)c2ccccc2c1=O (stereo not drawn)	-12	-4%	-10	u	-41%	u
O=C1CC2(CCCC2)C(=O)N1CN1CCN(S(=O)(=O)c2ccc(Cl)c(Cl)c2)CC1	x	x	x	-9%	3%	6%
COc1ccc2[nH]c(C)c(CCN(Cc3cccs3)C(=S)Nc3ccc(F)cc3)c2c1	10	u	-1	2.3µM*	-10%	1.7µM*
Cc1ccc(NC(=O)CNc2ccc(OC(C)C)cc2)c(C)c1	19	-36%	-1	13µM*	1%	u
CCOc1ccc(NC(=O)CS(=O)CC(=O)Nc2cccnc2)cc1 (stereo not drawn)	-9	3%	-6	39%	0%	12%
Cc1cc([N+](=O)[O-])ccc1-c1ccc(/C=N/NC(=O)c2ccc(Br)o2)o1	23	-28%	-2	u	u	u
COC(=O)COC(=O)CC(CC(N)=O)c1ccccc1 (stereo not drawn)	15	1%	-1	9.3µM*	0%	0%
O=C(NNC(=O)c1ccc(NC(=O)c2ccccc2)cc1)c1ccccc1	-11	x	-1	u	-1%	26%
COc1cccc(CNS(=O)(=O)c2c(C)nc3sccn3c2=O)c1	-1	12%	-3	0.52µM*	-1%	4%
